Records with an inconclusive call do not appear. The source made the active and inactive calls. Rule for the calls: active = hit-call score of the fitted dose curve at least 0.9, where 1 is the maximum; inconclusive = response in the unintended direction; inactive = score below 0.9.

The first assay can be described thus: ATG_M_06_TRANS: Attagene TRANS-FACTORIAL HepG2 Assay for M06 Transcription Factor (Internal Marker) (AID 2282983).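 Note: reporter transcript level by RT-PCR then capillary electrophoresis fluorescence.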 The settings on record: HepG2 Attagene TRANS M06 internal marker reporter. A digest of the protocol: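 HepG2 cells transiently transfected with GAL4-UAS multiple reporter units, dosed 24 h. Reporter RNA reverse-transcribed, PCR-amplified, 6-FAM-labeled, HpaI-digested and quantified by capillary electrophoresis; this internal-marker signal fitted upward relative to DMSO.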
Take `Cc1cccc(C)c1[N+](=O)[O-]`: the outcome was inactive.
Same read-out and setting: the result for `Nc1cccc(S(=O)(=O)c2cccc(N)c2)c1` reads “inactive”.
The same measure, in the same setting: with `CC1(C)[C@H]2CC[C@]1(C)[C@H](O)C2` the entry was “inactive”.
Still for that read-out and setting: with `Cc1ccc2n[nH]nc2c1` the entry was “inactive”; with `CCC(C)(O)CCC=C(C)C` (configuration not stated), “inactive”; with `Cc1ccc(C(C)C)cc1O`, “inactive”.
As for `Nc1cc([N+](=O)[O-])ccc1O`, the call was inactive.
Same read-out and setting: with `S=C(S)NCCNC(=S)S` the entry was “inactive”; with `N#Cc1ccccc1`, “inactive”.
In the case of `CCCCCCC#CC(=O)OC`, the result was inactive.
The same measure, in the same setting: with `O=Cc1ccc(F)cc1` the entry was “inactive”.
Same read-out and setting: the result for `C=CC(=O)OCC(O)COc1ccccc1` (configuration not stated) reads “inactive”.
The same measure, in the same setting: the result for `FC1(F)C(F)(F)C(F)(F)C2(F)C(F)(C1(F)F)C(F)(F)C(F)(F)C1(F)C(F)(F)C(F)(F)C(F)(F)C(F)(F)C12F` (configuration not stated) reads “inactive”; that for `NC(N)=NC(=O)c1nc(Cl)c(N)nc1N`, “inactive”; that for `CC(C=O)Cc1ccc(C(C)C)cc1` (configuration not stated), “inactive”.
On to `COc1ccnc(CS(=O)c2nc3cc(OC(F)F)ccc3[nH]2)c1OC` (configuration not stated), for which the call was inactive.
Still for that read-out and setting: the result for `COC(=O)c1ccc(C)cc1` reads “inactive”.
On the same count and under the same terms, the result for `O=[N+]([O-])c1ccc(C=Cc2ccc([N+](=O)[O-])cc2S(=O)(=O)O)c(S(=O)(=O)O)c1` reads “inactive”; that for `Cc1cccc(Nc2ccccc2C(=O)O)c1C`, “inactive”.
Same read-out and setting: the result for `CCCCC(CC)COCCC#N` (configuration not stated) reads “inactive”; that for `O=C(O)c1ccc([N+](=O)[O-])cc1`, “inactive”; that for `Cc1cc(C2(c3cc(C)c(O)cc3C)OS(=O)(=O)c3ccccc32)c(C)cc1O`, “inactive”.
For `CC(=O)C(C)=O`, the molecule was classed as inactive.
With `CC1(C)[C@H](C(=O)OCc2cccc(Oc3ccccc3)c2)[C@@H]1C=C(Cl)Cl`, the molecule was called inactive.
The same measure, in the same setting: with `CO[Si](C)(OC)c1ccccc1` the entry was “inactive”.
Regarding `Cc1c(N(C)C)c(=O)n(-c2ccccc2)n1C`, the call was inactive.

A further assay is described as follows: ATG_M_32_TRANS: Attagene TRANS-FACTORIAL HepG2 Assay for M32 Transcription Factor (Internal Marker) (AID 2282984).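 Note: transcript level of a background control reporter unit measured by RT-PCR and capillary electrophoresis.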 The settings on record: HepG2 Attagene TRANS M32 internal marker reporter. A digest of the protocol:
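Capillary electrophoresis of 6-FAM-labelled reporter fragments gives the signal; data fitted for gain over DMSO negative control. Source: HepG2 cells bearing transient multiple reporter transcription units, 24 h exposure.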
Turning to `Cc1cccc(C)c1[N+](=O)[O-]`, the outcome was inactive.
Same read-out and setting: with `O=Nc1ccc(Nc2ccccc2)cc1` the entry was “inactive”; with `CC(C)C[C@H]1C(=O)N2CCC[C@H]2[C@]2(O)O[C@](NC(=O)[C@@H]3C=C4c5cccc6[nH]c(Br)c(c56)C[C@H]4N(C)C3)(C(C)C)C(=O)N12`, “inactive”.
The same measure, in the same setting: the result for `Nc1cccc(S(=O)(=O)c2cccc(N)c2)c1` reads “inactive”; that for `O=C(O)CCSCCC(=O)O`, “inactive”.
On the same count and under the same terms, the result for `CC1(C)[C@H]2CC[C@]1(C)[C@H](O)C2` reads “inactive”; that for `Cc1ccc2n[nH]nc2c1`, “inactive”.
Regarding `O=C1c2ccccc2C(=O)N1SC1CCCCC1`, the result was inactive.
In the case of `CCC(C)(O)CCC=C(C)C` (configuration not stated), the molecule was classed as inactive.
On the same count and under the same terms, the result for `Cc1ccc(C(C)C)cc1O` reads “inactive”; that for `Nc1cc([N+](=O)[O-])ccc1O`, “inactive”; that for `S=C(S)NCCNC(=S)S`, “inactive”.
On to `N#Cc1ccccc1`, for which the molecule was classed as inactive.
On the same count and under the same terms, the result for `CCCCC(CC)COC(=O)/C=C\C(=O)OCC(CC)CCCC` (configuration not stated) reads “inactive”; that for `CCCCCCC#CC(=O)OC`, “inactive”.
Turning to `O=Cc1ccc(F)cc1`, the result was inactive.
For the molecule `CCCCCCOC(=O)CCCCC`, the call was inactive.
`NC(N)=NC(=O)c1nc(Cl)c(N)nc1N`: the outcome was inactive.
The same measure, in the same setting: with `CC(C=O)Cc1ccc(C(C)C)cc1` (configuration not stated) the entry was “inactive”; with `COC(=O)c1ccc(C)cc1`, “inactive”.
On the same count and under the same terms, the result for `Cc1cccc(Nc2ccccc2C(=O)O)c1C` reads “inactive”.
On to `CCCCC(CC)COCCC#N` (configuration not stated), for which the result was inactive.
On the same count and under the same terms, with `O=C(O)c1ccc([N+](=O)[O-])cc1` the entry was “inactive”.
As to `CC1(C)[C@H](C(=O)OCc2cccc(Oc3ccccc3)c2)[C@@H]1C=C(Cl)Cl`, the outcome was inactive.
On to `Cc1c(N(C)C)c(=O)n(-c2ccccc2)n1C`, for which the molecule was called inactive.
Same read-out and setting: the result for `Nc1ccc(F)c([N+](=O)[O-])c1` reads “inactive”.

(Values after PubChem BioAssay (EPA / NIEHS).)
